# Source: PubChem BioAssay
# Only a selection was taken, and hits are over-represented in it overall.
# LmPK inhibitor: blocks Leishmania mexicana pyruvate kinase activity; purified LmPK, Kinase-Glo ATP luminescence, 1 h; 290,000 tested, 0.37% active; Potency, µM (highest dose often 57.5 µM), for inactives: at the highest dose activity change, negative = inhibition, actives largely listed as inhibitors; also: potency is read from the fitted curve at half-maximal effect; % is scaled to controls: 0 for no effect and ±100 for the full control effect
#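 ATP generated from ADP (0.1 mM) and PEP (0.5 mM) by 0.1 nM LmPK over 1 h at room temperature (pH 7.2 imidazole buffer) was detected by coupled luciferase luminescence. Values were normalized to uninhibited and no-enzyme wells.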
# CHX counter: counter-screen for Shiga toxin inhibitors: cycloheximide protein synthesis inhibition; cell reporter, cycloheximide protein synthesis inhibition counterscreen; 300,000 tested, 12% active; AID 2314; max response, %; in the data active = max response mostly above about 13%, no sharp cut-off; inactive = mostly below about 14%; also: read at 38.3 µM for the half of the compounds with a filed dose; 0% is about no effect
# Sm TGR block: S. mansoni TGR enzyme inhibition | Potency, µM (titrated, usually from 114 µM), without a hit: top-dose activity change, negative = inhibition, hits mostly inhibitors | purified TGR, DTNB reduction, TNB absorbance 405 nm | AID 485364 | Q962Y6 | 360,000 tested, 3% active; also: potency is read from the fitted curve at half-maximal effect; % is scaled to controls: 0 for no effect and ±100 for the full control effect; nearly all actives have a fitted effect of over 60% in size
#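 TGR 20 nM + NADPH 100 uM (dispensed conc.), cpd preinc 15 min RT; start with NADPH (500 uM addition) then DTNB (15 mM addition). Kinetic TNB absorbance, 405 nm filter. Four-parameter Hill fit across titration.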
# Shiga inhibitor: Shiga toxin inhibition; Vero cells, Shiga toxin protein synthesis inhibition reporter; inhibition, % at 38.7 µM; 290,000 tested, 9.2% active; AID 2315; in the data active = inhibition mostly above about 28%, no sharp cut-off; inactive = mostly below about 43%; also: 0% is about no effect
# Tb PYK inh: T. brucei pyruvate kinase inhibition; Potency, µM (doses to about 76.8 µM), without a hit: at the highest dose activity, negative = inhibition, hits mostly inhibitors; 410,000 tested, 0.12% active; Q57TT1; TbPYK enzyme, Kinase-Glo Plus ATP luminescence, 45 min; also: potency is read from the fitted curve at half-maximal effect; % is scaled to controls: 0 for no effect and ±100 for the full control effect; nearly all actives have a fitted effect of over 50% in size
#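 TbPYK + substrate in 50 mM TEA pH 7.2, 100 mM KCl, 10 mM MgCl2, 0.05% BSA, 0.01% Tween-20; cpd pinned; ADP 130 uM final; 45 min RT; Kinase-Glo Plus 10 min; luminescence endpoint.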
# Giardia FBPA inh: Giardia lamblia aldolase inhibition; A8B2U2; purified Giardia FBPA; Potency, µM (series often up to 59.6 µM), inactives show at the highest dose activity, negative = inhibition, hits mostly inhibitors; 290,000 tested, 0.71% active; also: potency is read from the fitted curve at half-maximal effect; % is scaled to controls: 0 for no effect and ±100 for the full control effect; nearly all actives have a fitted effect of over 55% in size
# Target sequence (A8B2U2 whole entry, looked up): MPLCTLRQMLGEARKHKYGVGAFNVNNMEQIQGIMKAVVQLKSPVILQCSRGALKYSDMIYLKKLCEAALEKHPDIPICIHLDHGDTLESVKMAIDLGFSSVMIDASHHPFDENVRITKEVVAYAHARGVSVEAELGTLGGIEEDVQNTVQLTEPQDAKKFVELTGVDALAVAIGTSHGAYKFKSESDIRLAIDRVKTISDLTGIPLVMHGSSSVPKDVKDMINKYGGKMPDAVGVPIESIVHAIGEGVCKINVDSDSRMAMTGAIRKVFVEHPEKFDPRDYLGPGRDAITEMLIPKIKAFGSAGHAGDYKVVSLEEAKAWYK
#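 40 nM FBPA preincubated 10 min at RT with compound (up to 57.5 uM final), then substrate plus GAPDH/TPI/NAD/arsenate coupling and diaphorase/resazurin added. Fluorescence read after 20 min at RT, 525/598 nm.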
# * hit, by the source's call; ? = inconclusive; . = no result given; [ ] = another dose, or the depositor's remark. Unless noted, calls follow the shape of the dose curve; as a rule, active = well fitted curve in the direction sought with a large enough effect; inconclusive = small, poorly fitted or top-dose-only effect, or another doubt; inactive = no such curve, though single readings can be large; an effect the other way counts as inactive or inconclusive.
SMILES,LmPK inhibitor,CHX counter,Sm TGR block,Shiga inhibitor,Tb PYK inh,Giardia FBPA inh
O=C1CC(N2CCN(c3ccccc3)CC2)C(=O)N1c1ccc(Cl)cc1 (stereo not drawn),8.1%,-1.5,?,.,2.8%,-2.5%
COc1c(C)cccc1C(=O)Nc1ccc(N2CCN(S(C)(=O)=O)CC2)cc1,-0.1%,35.3*,-24.5%,95.8*,2.3%,-2.9%
O=C(Nc1ccc(-c2ccccc2)cc1)c1ccccc1,4.1%,-3.2,2.2%,.,-6.4%,11.3%
CC(C)[C@H](NC(=O)[C@@H]1Cc2ccccc2CN1)C(=O)Nc1ccc2c(c1)OCCO2,-0.7%,28.3*,-11.9%,82.6*,5.7%,.
O=c1c(-c2cccs2)nc2cnc(N3CCNCC3)nc2n1CCc1ccccc1,.,.,.,.,.,2.7%
COc1cccc(CSc2nc3n(n2)C(CC(C)C)C(C(=O)Nc2ccccc2C)=C(C)N3)c1 (stereo not drawn),.,.,3.9%,.,0.7%,.
CNS(=O)(=O)c1ccc2nc(NC(=O)c3ccc(N4C(=O)CCC4=O)cc3)sc2c1,?,-3.9,3.4%,-1.5,?,-13.9%
Cc1ccc(-n2nc3c(n2)/C(=N/O)CC/C3=N\O)cc1,14.1µM*,43.7*,8.7%,48.5*,-13.5%,-0.8%
O=C(/C=C/Nc1ccc(Nc2ccccc2)cc1)c1cccs1,-2.5%,63.2*,?,103.0*,-19.8%,-12.8%
Cc1cccc(C(=O)Nc2c(-c3ccccc3)nc3cc(C)ccn23)c1,.,.,-3.4%,.,-5.5%,.
C[C@H]1C=C(C(=O)NC2CC2)O[C@@H](OCc2ccc(CO)cc2)C1,-1.6%,12.8*,4.4%,42.9,-2.5%,6.6%
CCc1ccc(CNC(=O)C2CCN(C(=O)c3ccc(-n4ccc5ccccc54)s3)CC2)cc1,.,.,-3.6%,.,-2.2%,.
Cc1cc(NC(=O)c2c(Cl)cccc2Cl)no1,6.3%,-1.7,.,-2.6,4.9%,2.0%
NC(=O)NCCC1=CCCCC1,2.9%,-3.5,-21.9%,-10.2,2.9%,6.2%
CCN(c1ccccc1)c1ncnc2c1cnn2-c1ccccc1,8.7%,26.3*,-18.7%,65.2*,-2.2%,-3.4%
O=C(NCCCN1CCN(c2ccc(F)cc2)CC1)c1cnn(-c2ccc(F)cc2)c1-n1cccc1,.,.,-3.9%,.,-4.1%,.
CCOC(=O)c1cnc2c(ccc3ccccc32)c1NCCCN(C)C,-2.6%,32.8*,-9.8%,130.5*,0.2%,-24.0%
COc1ccc(S(=O)(=O)n2nc(OC(=O)c3ccncc3)cc2N)cc1,-1.8%,-0.3,5.01µM*,-11.4,-5.1%,0.5%
O=C(CSc1nnc(-c2ccco2)o1)c1ccc(F)c(F)c1,-6.7%,7.0,-20.3%,21.5,7.6%,0.8%
N#C/C(=N\Nc1ccc(Cl)cc1)C(N)=S,1.6%,22.9*,-15.7%,45.6*,-9.7%,-24.7%
Cc1ccc(-c2noc(C3CCCN(C(=O)c4ccc(F)cc4F)C3)n2)cc1 (stereo not drawn),1.2%,15.1*,4.2%,16.6,-1.7%,-0.6%
COc1ccc(NC(=O)C2=Cc3ccccc3OC2)cc1,-2.8%,24.8,0.0%,43.9,-3.0%,-15.3%
CCCCC(=O)Nc1ccc(C(=O)c2ccccc2)cc1,-5.7%,35.4*,.,49.4*,-8.1%,-8.5%
CCOc1ccc(-c2nc(C#N)c(NCc3ccco3)o2)cc1,1.1%,23.4*,2.0%,46.2*,-2.3%,-6.6%
Cc1ccccc1-c1nc(-c2cccnc2)no1,-22.6%,27.8*,0.4%,82.6*,-3.5%,3.1%
SMILES,LmPK inhibitor,CHX counter,Sm TGR block,Shiga inhibitor,Tb PYK inh,Giardia FBPA inh
Cc1ccc(-c2csc(NC(=O)CSc3nc(C)cc(=O)[nH]3)n2)cc1,14.1%,30.7*,-24.0%,28.1,-7.1%,-7.1%
Cc1ccc2nc(N3C(=O)C(O)=C(C(=O)c4ccc(C)o4)C3c3cccc(O)c3)sc2c1 (stereo not drawn),-1.4%,30.7*,?,63.1*,-23.9%,3.6%
Cc1ccc(SC[C@H](Cc2ccccc2)N2CCN(CC(C)C)CCC2=O)cc1,1.4%,6.5,25.1µM*,16.6,-5.7%,5.4%
O=C(Nc1ccc2nc(-c3ccco3)[nH]c2c1)c1cccs1,-20.2%,45.6*,25.1µM*,66.1*,-12.0%,-16.8%
COc1ccc2cnn(CCOc3ccccc3)c(=O)c2c1OC,-1.9%,34.0*,6.2%,59.2,-0.1%,1.3%
Cc1ccc(C(=O)Oc2cc(N)n(S(=O)(=O)c3ccc(C)cc3)n2)cc1,3.0%,-0.2,-0.7%,1.4,0.4%,-0.6%
CCC1CCCCN1CCCNC(=O)c1[nH]c2ccccc2c1Sc1ccc(Cl)cc1 (stereo not drawn),.,.,?,.,-9.1%,.
Cc1cc(C)n(-c2ccc(C(=O)NC3=NCCS3)cc2)n1,1.6%,41.3*,6.6%,92.4*,-1.2%,2.5%
COc1ccc(CNC(=O)CSCc2ccc(C)cc2)c(OC)c1,.,.,3.5%,.,0.8%,.
Cc1[nH]c2ccccc2c1-c1csc(N)n1,-3.3%,-2.8,-11.0%,7.0,-10.0%,-29.7%
COCCn1c(SCC(=O)Nc2ccc3c(c2)OCCO3)nc2c(c1=O)SC(C)C2 (stereo not drawn),1.9%,22.7*,6.0%,29.6*,3.3%,-3.2%
Cc1ccc(NC(=O)c2ccc(OC(F)(F)F)cc2)cc1S(=O)(=O)N(C)C,1.9%,12.4*,-2.6%,8.5,-8.0%,-11.6%
CCN1CCN(C(=O)/C(C#N)=C/c2ccc(OC(F)F)cc2)CC1,-2.1%,-5.4,-1.7%,-9.1,-10.3%,-7.2%
C/C(CCC(=O)OC[C@@H]1O[C@H](C#Cc2ccccc2)C=C[C@@H]1Oc1ccc(C)cc1)=N/O[C@@H](C)c1cn([C@H]2COC[C@H]2O)nn1,.,.,.,.,.,-0.5%[12.9 µM]
CCCCCCn1c(SCCCC)nc2c1c(=O)[nH]c(=O)n2C,0.1%,-1.4,-13.4%,-5.6,8.6%,-0.9%
Cc1cc(Nc2ccc(C)c(C)c2)n2nc(C)nc2n1,2.5%,-3.3,1.8%,13.7,-3.4%,3.1%
Nc1ccc(C(=O)OCC(=O)N2CCc3ccccc3C2)cc1[N+](=O)[O-],3.4%,38.5*,-1.5%,56.9*,-9.4%,21.5%
COc1ccccc1C1Nc2ccccc2NC2=C1C(=O)CC(C)(C)C2 (stereo not drawn),-3.2%,1.9,6.1%,2.4,-7.9%,7.1%
CCCCN(CC)C(=O)c1cc2cc3ccc(Cl)cc3nc2o1,0.6%,33.2*,11.3%,63.8*,1.1%,5.9%
O=C1CC(N2CCN(Cc3ccc4c(c3)OCO4)CC2)C(=O)N1c1cccc(Cl)c1 (stereo not drawn),2.2%,-6.4,50.1µM*,-13.7,4.1%,6.5%
COc1cc(CC(=O)OCc2cccc([N+](=O)[O-])c2)cc(OC)c1OC,-0.6%,-1.8,78.7%,14.0,1.0%,-3.9%
CC#CC(=O)N1CCC(CO)(CCc2ccccc2)CC1,7.0%,17.8*,15.3%,62.6,1.8%,2.2%
Cc1ccc(S(=O)(=O)Nc2ccc(Br)cc2C(NCC(=O)O)c2ccccc2)cc1 (stereo not drawn),10.0%,2.5,0.3%,15.6,-0.5%,18.6%
Cc1ccc(OCc2nc(C#N)c(NCCCn3ccnc3)o2)cc1,2.5%,-4.7,14.5%,-24.0,2.0%,2.9%
CC(C)(C)NC(=O)Nc1ccc(F)c(Cl)c1,-0.9%,13.2,1.6%,14.2,0.8%,-5.1%
